About 7,900 targets were measured; listed, in parts, are those with a hit and a random draw of the rest. About 0.6% of all pairs of compound and target were hits. A number with no mark means an inactive call.
What was measured:
Assay in all cases: log2 fold change, soluble protein after heating vs DMSO (PISA); higher = thermal stabilisation; K562 cells, 10 uM, 30 min; active = over 0.2 and 3.5 SD of the protein, either way, in both replicates (recomputed)
[1] = compound: CC[C@@H]1C(=O)N(C)c2cnc(Nc3ccc(C(=O)NC4CCN(C)CC4)cc3OC)nc2N1C1CCCC1
Method in brief: (§1)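 Soluble protein was defined as the supernatant after 21,000xg for 90 min. It came from K562 cells at 2×10^6 cells/mL given 10 μM compound for 30 min, heated in aliquots for 3 min across 48°C-58°C, pooled, and extracted in PBS with 0.5% NP-40 at 4°C, and was quantified by TMTpro 16plex LC-MS/MS with equalised channel sums. Thermal stability against control samples, from duplicates, is reported as log2 fold change.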

volasertib = compound: CC[C@@H]1C(=O)N(C)c2cnc(Nc3ccc(C(=O)N[C@H]4CC[C@H](N5CCN(CC6CC6)CC5)CC4)cc3OC)nc2N1C(C)C [volasertib]
Method in brief: as §1

[2] = compound: CC[C@H](C)N1C=C(C2=C(C=C(C=C21)C3=CN=C(C=C3)N4CCNCC4)C(=O)NCC5=C(C=C(NC5=O)C)C)C
Method in brief: as §1

epoxomicin = compound: CC[C@H](C)[C@@H](C(=O)N[C@@H]([C@@H](C)O)C(=O)N[C@@H](CC(C)C)C(=O)[C@]1(CO1)C)NC(=O)[C@H]([C@@H](C)CC)N(C)C(=O)C [epoxomicin]
Method in brief: as §1

[3] = compound: CCn1c(C(=O)N(C2CC2)C2CC2)cc2c3c(ncn3C)c(Nc3cc(C)n(C)n3)nc21
Method in brief: as §1

[4] = compound: CCn1cc(-c2ccnc3[nH]c(-c4cccc(CN(C)C)c4)cc23)c(-c2ccc(NC(=O)N(C)C)cc2)n1
Method in brief: as §1

[5] = compound: CN(C)CC(=O)Nc1ccc2[nH]c(=O)c3ccccc3c2c1
Method in brief: as §1

rosiglitazone = compound: CN(CCOC1=CC=C(C=C1)C[C@H]2C(=O)NC(=O)S2)C3=CC=CC=N3 (racemic) [rosiglitazone]
Method in brief: as §1

[6] = compound: CN1C2=C(C3=C1C(=O)N(N=C3)CC4=CC(=CC=C4)N)SC(=C2)S(=O)C
Method in brief: as §1

[7] = compound: CN1CCC(CNc2ccc3ncc(-c4cccc(OC(F)(F)F)c4)n3n2)CC1
Method in brief: as §1

Chain of UniProt Q02790 (Q02790 whole entry, looked up): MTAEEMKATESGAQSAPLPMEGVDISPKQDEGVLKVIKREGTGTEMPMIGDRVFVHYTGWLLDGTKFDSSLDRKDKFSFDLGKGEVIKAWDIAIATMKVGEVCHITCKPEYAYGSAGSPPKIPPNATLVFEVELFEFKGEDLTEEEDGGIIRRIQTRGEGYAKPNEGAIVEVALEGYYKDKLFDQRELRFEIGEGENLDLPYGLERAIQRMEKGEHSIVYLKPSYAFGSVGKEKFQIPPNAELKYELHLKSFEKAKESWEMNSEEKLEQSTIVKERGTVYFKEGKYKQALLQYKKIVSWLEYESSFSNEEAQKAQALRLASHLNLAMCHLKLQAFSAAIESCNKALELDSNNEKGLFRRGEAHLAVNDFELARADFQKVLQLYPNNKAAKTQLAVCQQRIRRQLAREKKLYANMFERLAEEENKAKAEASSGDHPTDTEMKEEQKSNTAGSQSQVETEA
Chain of UniProt P08236 (P08236 whole entry, looked up): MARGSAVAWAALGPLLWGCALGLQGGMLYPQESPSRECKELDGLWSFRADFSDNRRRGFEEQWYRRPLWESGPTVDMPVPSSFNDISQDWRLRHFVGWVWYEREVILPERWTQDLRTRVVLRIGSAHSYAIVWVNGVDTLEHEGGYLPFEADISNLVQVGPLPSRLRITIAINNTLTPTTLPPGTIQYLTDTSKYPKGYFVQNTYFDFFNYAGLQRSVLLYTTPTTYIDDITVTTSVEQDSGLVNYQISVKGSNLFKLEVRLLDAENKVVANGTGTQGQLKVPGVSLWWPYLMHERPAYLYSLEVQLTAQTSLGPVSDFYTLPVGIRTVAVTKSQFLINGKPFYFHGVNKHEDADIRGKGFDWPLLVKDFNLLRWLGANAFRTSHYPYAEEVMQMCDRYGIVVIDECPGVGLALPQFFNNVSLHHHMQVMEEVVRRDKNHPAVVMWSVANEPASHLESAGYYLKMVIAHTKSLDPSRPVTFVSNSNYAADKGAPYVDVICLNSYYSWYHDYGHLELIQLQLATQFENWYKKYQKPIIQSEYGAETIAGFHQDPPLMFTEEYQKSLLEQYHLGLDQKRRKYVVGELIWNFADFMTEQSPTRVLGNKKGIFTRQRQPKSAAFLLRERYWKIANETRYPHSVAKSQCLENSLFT
Chain of UniProt Q7Z4V5 (Q7Z4V5 whole entry, looked up): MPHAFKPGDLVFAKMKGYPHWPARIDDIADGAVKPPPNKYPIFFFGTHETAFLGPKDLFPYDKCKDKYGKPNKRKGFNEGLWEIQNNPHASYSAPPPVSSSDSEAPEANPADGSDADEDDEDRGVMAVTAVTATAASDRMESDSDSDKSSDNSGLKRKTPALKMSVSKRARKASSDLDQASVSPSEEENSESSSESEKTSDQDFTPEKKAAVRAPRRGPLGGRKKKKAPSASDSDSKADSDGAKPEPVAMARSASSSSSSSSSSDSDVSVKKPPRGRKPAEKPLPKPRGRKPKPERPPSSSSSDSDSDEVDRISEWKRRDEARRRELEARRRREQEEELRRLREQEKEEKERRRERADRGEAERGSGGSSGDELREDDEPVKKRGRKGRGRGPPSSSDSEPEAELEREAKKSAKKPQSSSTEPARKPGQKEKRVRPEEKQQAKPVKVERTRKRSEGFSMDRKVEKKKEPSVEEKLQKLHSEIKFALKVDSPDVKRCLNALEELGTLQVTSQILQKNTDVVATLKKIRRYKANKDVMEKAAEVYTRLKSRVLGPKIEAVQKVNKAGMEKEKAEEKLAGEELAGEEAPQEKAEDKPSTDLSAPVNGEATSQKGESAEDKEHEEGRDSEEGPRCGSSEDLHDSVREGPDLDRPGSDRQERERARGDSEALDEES
Chain of UniProt Q16774 (Q16774 whole entry, looked up): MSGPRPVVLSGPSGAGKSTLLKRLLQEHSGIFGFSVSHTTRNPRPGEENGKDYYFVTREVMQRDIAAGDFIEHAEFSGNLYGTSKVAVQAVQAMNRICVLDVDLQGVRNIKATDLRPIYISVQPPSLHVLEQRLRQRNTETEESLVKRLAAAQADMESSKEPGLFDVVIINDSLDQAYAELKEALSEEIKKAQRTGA
Chain of UniProt Q14C86 (Q14C86 whole entry, looked up): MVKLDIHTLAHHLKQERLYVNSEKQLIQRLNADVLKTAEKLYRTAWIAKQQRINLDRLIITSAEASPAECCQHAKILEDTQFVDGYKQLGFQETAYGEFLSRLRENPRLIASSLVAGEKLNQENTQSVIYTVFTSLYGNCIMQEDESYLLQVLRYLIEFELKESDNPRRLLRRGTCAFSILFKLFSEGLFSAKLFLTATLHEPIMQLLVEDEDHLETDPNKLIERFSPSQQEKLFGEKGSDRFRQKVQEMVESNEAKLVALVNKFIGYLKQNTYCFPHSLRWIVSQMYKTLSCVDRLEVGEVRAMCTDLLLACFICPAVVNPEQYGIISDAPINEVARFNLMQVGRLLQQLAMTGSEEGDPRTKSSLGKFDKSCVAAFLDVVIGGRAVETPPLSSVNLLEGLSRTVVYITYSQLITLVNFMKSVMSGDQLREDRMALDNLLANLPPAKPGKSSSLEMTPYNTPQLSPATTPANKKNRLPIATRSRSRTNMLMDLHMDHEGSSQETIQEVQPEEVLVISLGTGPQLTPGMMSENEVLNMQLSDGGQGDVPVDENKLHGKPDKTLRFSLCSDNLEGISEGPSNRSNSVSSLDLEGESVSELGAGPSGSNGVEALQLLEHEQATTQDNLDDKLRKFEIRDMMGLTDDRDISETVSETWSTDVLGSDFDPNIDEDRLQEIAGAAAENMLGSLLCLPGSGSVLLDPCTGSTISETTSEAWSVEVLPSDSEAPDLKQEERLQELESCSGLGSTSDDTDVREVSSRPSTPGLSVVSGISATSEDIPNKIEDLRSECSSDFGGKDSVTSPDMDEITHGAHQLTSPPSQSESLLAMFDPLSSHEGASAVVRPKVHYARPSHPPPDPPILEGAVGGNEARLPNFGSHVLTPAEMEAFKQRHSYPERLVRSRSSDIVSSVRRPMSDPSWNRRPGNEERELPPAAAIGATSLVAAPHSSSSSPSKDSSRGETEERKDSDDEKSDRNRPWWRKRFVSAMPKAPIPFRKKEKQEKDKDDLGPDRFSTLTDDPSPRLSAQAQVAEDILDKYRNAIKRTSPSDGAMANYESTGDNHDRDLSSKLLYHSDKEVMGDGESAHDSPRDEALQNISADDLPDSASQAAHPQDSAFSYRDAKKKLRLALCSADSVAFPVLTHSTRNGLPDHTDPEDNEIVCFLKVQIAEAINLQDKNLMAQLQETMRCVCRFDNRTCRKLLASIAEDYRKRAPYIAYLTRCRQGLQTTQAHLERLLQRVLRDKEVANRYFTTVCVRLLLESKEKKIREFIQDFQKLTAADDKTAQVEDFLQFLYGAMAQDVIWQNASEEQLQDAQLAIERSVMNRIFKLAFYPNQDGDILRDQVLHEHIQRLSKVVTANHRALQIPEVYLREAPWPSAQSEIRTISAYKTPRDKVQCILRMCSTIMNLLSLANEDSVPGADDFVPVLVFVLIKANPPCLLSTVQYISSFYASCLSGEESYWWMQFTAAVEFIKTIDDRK
Chain of UniProt Q9NVI1 (Q9NVI1 whole entry, looked up): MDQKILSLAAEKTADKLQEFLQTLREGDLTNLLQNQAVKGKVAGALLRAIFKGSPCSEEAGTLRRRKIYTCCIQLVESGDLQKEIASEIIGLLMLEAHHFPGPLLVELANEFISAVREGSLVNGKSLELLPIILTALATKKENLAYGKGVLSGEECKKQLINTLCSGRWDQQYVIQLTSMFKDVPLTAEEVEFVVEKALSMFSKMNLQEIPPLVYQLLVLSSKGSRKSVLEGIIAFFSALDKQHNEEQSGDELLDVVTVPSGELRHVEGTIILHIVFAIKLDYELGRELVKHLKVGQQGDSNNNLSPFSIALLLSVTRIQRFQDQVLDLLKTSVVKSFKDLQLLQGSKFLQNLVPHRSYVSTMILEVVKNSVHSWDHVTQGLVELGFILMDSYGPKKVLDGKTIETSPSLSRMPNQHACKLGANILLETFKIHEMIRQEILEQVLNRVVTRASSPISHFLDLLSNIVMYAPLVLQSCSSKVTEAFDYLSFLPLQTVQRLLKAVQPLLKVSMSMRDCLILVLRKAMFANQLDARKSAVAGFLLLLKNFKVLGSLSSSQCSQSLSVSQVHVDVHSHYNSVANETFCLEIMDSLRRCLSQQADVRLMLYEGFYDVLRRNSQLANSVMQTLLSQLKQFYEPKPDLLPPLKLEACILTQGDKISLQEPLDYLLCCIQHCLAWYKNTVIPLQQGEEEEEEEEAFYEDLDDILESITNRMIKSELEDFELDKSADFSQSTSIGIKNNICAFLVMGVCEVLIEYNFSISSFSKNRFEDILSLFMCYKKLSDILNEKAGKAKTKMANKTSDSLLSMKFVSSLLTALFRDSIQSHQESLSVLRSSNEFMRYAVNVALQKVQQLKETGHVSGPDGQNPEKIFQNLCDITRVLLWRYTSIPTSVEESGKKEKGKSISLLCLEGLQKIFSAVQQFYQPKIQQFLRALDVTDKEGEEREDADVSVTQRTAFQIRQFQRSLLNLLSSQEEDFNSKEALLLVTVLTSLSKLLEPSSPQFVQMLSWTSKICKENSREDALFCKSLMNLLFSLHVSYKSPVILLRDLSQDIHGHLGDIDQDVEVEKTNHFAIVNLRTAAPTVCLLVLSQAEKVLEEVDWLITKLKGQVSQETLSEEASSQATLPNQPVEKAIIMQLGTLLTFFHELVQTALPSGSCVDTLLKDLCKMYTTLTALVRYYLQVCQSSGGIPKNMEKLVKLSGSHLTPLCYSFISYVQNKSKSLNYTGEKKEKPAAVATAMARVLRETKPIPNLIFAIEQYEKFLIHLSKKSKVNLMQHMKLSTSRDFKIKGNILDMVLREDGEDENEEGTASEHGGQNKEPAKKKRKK
Chain of UniProt P01112 (P01112 whole entry, looked up): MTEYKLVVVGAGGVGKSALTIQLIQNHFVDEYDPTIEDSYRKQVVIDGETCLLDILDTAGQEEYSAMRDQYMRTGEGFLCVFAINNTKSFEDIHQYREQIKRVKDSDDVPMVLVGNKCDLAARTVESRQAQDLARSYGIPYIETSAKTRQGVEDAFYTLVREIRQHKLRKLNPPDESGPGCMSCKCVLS

Target | log2 fold change [1] | log2 fold change (volasertib) | log2 fold change [2] | log2 fold change (epoxomicin) | log2 fold change [3] | log2 fold change [4] | log2 fold change [5] | log2 fold change (rosiglitazone) | log2 fold change [6] | log2 fold change [7]
GLRX3 (UniProt O76003) | -0.164 | -0.331 (active) | 0.066 | 0.018 | 0.027 | -0.025 | -0.011 | 0.014 | -0.03 | -0.03
HECTD1 (UniProt Q9ULT8) | 0.107 | -0.221 | 0.063 | 0.012 | -0.041 | 0 | 0.016 | 0.056 | 0.17 | -0.054
FKBP4 (UniProt Q02790) | -0.066 | -0.136 | 0.07 | 0.033 | -0.01 | -0.051 | 0.019 | 0.042 | -0.04 | -0.119
GTF2A2 (UniProt P52657) | 0.053 | 0.097 | -0.07 | 0.036 | 0.03 | 0.025 | -0.03 | 0.003 | -0.046 | -0.031
GSTO1 (UniProt P78417) | 0.005 | 0.08 | 0.009 | 0.013 | 0.036 | -0.052 | -0.007 | 0.018 | -0.082 | 0.084
GCLM (UniProt P48507) | -0.183 | -0.41 (active) | 0.058 | 0.03 | -0.049 | -0.046 | 0.042 | 0.082 | 0.03 | -0.112
GSTP1 (UniProt P09211) | 0.295 (active) | 0.362 (active) | 0.009 | -0.025 | 0.032 | 0.012 | -0.013 | 0.007 | -0.066 | -0.034
GUSB (UniProt P08236) | -0.104 | 0.067 | 0.354 | -0.053 | -0.151 | -0.026 | -0.001 | -0.041 | -0.028 | 0.001
GUK1 isoform 2 (UniProt Q16774) | -0.116 | 0.081 | 0.097 | 0.12 | -0.151 | -0.167 | 0.049 | 0.158 | 0 | 0.071
HDDC2 (UniProt Q7Z4H3) | 0.008 | 0.08 | 0.014 | -0.006 | 0.034 | -0.063 | 0.025 | 0.035 | -0.102 | -0.066
GABPA (UniProt Q06546) | -0.017 | -0.304 (active) | 0.079 | 0.007 | -0.083 | -0.07 | 0.037 | 0.076 | -0.026 | -0.174
GSK3B isoform 2 (UniProt P49841) | 0.013 | -0.027 | -0.002 | 0.058 | -0.032 | -0.1 | -0.001 | 0.036 | -0.004 | 0.004
GOLPH3 (UniProt Q9H4A6) | 0.029 | 0.008 | 0.086 | 0.084 | -0.016 | -0.059 | -0.001 | 0.037 | -0.075 | 0.236 (active)
HDGFL2 (UniProt Q7Z4V5) | -0.019 | 0.014 | -0.043 | 0.012 | -0.006 | 0.015 | -0.011 | -0.004 | 0.006 | -0.033
HIP1R (UniProt O75146) | -0.035 | -0.268 (active) | 0.015 | 0.051 | -0.04 | -0.016 | -0.017 | 0.067 | 0.026 | -0.134
GAPVD1 isoform 6 (UniProt Q14C86) | -0.12 | -0.585 (active) | 0.034 | -0.015 | -0.061 | -0.016 | 0.038 | 0.034 | 0.083 | -0.197
FANCI (UniProt Q9NVI1) | -0.277 (active) | -0.159 | 0.127 | -0.077 | -0.022 | -0.093 | 0.072 | 0.066 | -0.013 | -0.188
GALNT1 (UniProt Q10472) | -0.06 | -0.218 (active) | -0.011 | -0.068 | -0.005 | -0.041 | -0.011 | 0.003 | -0.074 | 0.106
FUCA2 (UniProt Q9BTY2) | -1.11 (active) | -1.04 (active) | 0.001 | -0.024 | 0.007 | 0.003 | -0.019 | -0.023 | -0.033 | -0.029
GLYR1 (UniProt Q49A26) | 0.099 | 0.054 | 0.026 | -0.074 | -0.047 | 0.026 | -0.038 | -0.292 | -0.019 | 0.041
HRAS (UniProt P01112) | -0.014 | 0.057 | -0.028 | 0.104 | 0.007 | -0.082 | -0.125 | -0.159 | -0.033 | 0.048
GALK1 isoform 2 (UniProt P51570) | -0.03 | -0.009 | 0.053 | 0.131 | 0.026 | -0.064 | 0.106 | 0.024 | -0.049 | -0.03
GDI1 (UniProt P31150) | 0.018 | 0.113 | 0.025 | 0.022 | -0.031 | -0.068 | -0.015 | 0.027 | -0.082 | 0.008
HMOX2 (UniProt P30519) | -0.015 | -0.251 (active) | 0.074 | 0.009 | -0.054 | -0.069 | 0.008 | 0.012 | 0.011 | 0.054
HADHA (UniProt P40939) | 0.03 | 0.469 | 0.107 | 0.055 | 0.231 | -0.233 | 0.023 | -0.019 | -0.053 | -0.334
FNTB (UniProt P49356) | 0.948 (active) | 0.707 (active) | 0.01 | 0.044 | -0.006 | -0.212 | 0.02 | 0.062 | -0.055 | -0.088
GDPD1 (UniProt Q8N9F7) | 0.069 | 0.049 | -0.019 | 0.017 | -0.015 | -0.188 | 0.004 | 0.083 | -0.132 | 0.092
GMEB1 (UniProt Q9Y692) | -0.071 | -0.281 (active) | 0.039 | 0.059 | -0.056 | -0.05 | -0.045 | 0.096 | -0.07 | -0.014
HEXA (UniProt P06865) | -0.423 (active) | -0.479 (active) | -0.028 | -0.012 | 0.022 | -0.002 | -0.021 | 0 | -0.02 | -0.63 (active)
HAX1 (UniProt O00165) | -0.087 | -0.393 (active) | -0.011 | -0.018 | -0.031 | 0.084 | 0.05 | 0.023 | 0.012 | -0.584 (active)

— the supplement of paper PMC10849652
